Screen size: about 300,000 compounds; about 3,300 (1.1%) were called active. Inconclusive results (about 6%) are left out.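 The calls were made as follows: active = more than half of the replicate wells show a fall in the fluorescence ratio signal beyond about 16% (limit read from the data, passing the limit was not always enough); inconclusive = exactly half of the replicate wells pass the set limit; inactive = fewer than half of replicates pass the limit.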 Shown is part of a subset that was picked to be rich in actives.
test system: Ran GTPase (GTP-bound) - importin-beta complex; assay: inhibitors of RanGTP-importin-beta interaction, primary screen, biochemical, FRET, CFP-Ran, YFP-importin-beta, homogeneous (AID 2216); conditions: cell-free CFP-Ran/YFP-importin-beta FRET ratio; hits give high values; concentration not given here;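 also: 0% = DMSO wells and 100% = Ran loaded with GDP instead of GTP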

Structure (SMILES)	inhibition
CCCOc1ccc(CN(CCO)CCO)cc1C(=O)OC	-2.69% (inactive)
N#C/C(=C\C1=C(N2CCOCC2)C(=C\c2ccccc2)/CC1)C(=O)Nc1ccccc1F	-3.91% (inactive)
CC(=O)N[C@H]1[C@H]([C@H](O)[C@H](O)CO)OC(C(=O)O)=C[C@@H]1O	1.4% (inactive)
COc1ccccc1CCC(=O)OCC(=O)N1CCN(S(=O)(=O)c2ccc(C)cc2C)CC1	-0.0627% (inactive)
Cc1cccc(NC(=O)c2ccc(S(=O)(=O)N(C)CC3CCCO3)cc2)c1C (centres undefined)	-0.172% (inactive)
COc1ccc(C2CC(c3cccs3)=NN2c2ccc(F)cc2)cc1OC (centres undefined)	53.2% (active)
CC(C)Nc1nnc(SC(C)C(=O)N(C)C2CCCCC2)s1 (centres undefined)	2.7% (inactive)
COc1ccc(/C=C(\C#N)c2c[nH]c3ccccc23)cc1	17.3% (active)
CCCCn1c(N)c(N(CCOC)C(=O)c2cccc(S(=O)(=O)N3CCCCC3)c2)c(=O)[nH]c1=O	6.51% (inactive)
O=C(/C(=C/c1cccc(Cl)c1)c1nc2ccccc2[nH]1)c1ccccc1	2.15% (inactive)
O=c1cc(CN2CCN(S(=O)(=O)/C=C/c3ccccc3)CC2)c2ccc(O)cc2o1	21% (active)
COCCNc1ncnc2c1nc1n2CCCC1	-7.47% (inactive)
N#C/C(=C/c1ccc(N2CCCCC2)o1)C(=O)NCCc1c[nH]c2ccccc12	36.8% (active)
O=C(CNS(=O)(=O)c1ccccc1)N1CCN(C(=O)c2ccco2)CC1	1.51% (inactive)
O=C(N1CCOCC1)N1CCOCC1	-2.74% (inactive)
COc1ccccc1C(=O)NC(=O)COC(=O)c1ccco1	1.31% (inactive)
O=C(COC(=O)c1ccc([N+](=O)[O-])cc1Cl)NC(=O)c1ccccc1	-13.9% (inactive)
CCC(c1nnc(SCC(=O)NNC(=O)c2ccccc2)n1Cc1ccccc1)N(C)C (centres undefined)	-5.06% (inactive)
CSCCC(NC(=O)c1ccco1)C(=O)Nc1cc(C)ccn1 (centres undefined)	-2.09% (inactive)
Cc1ccc(Nc2c3c(nc4ccccc24)CCC3)cc1	2.17% (inactive)
Cc1cc(NC(C)C)n2c(nc3ccccc32)c1C#N	-3.25% (inactive)
COc1ccc(NS(=O)(=O)c2ccc(C)c(C(=O)N(C)Cc3ccc(OC)cc3OC)c2)cc1	-0.0635% (inactive)
Cc1ccc(C2=C/C(=C\c3cccnc3)C(=O)O2)cc1	8.88% (inactive)
CCN1CCN(CC(=O)Nc2sc3c(c2C#N)CCC3)CC1	-1.32% (inactive)

Structure (SMILES)	inhibition
Cn1c(NC(=O)c2ccccc2)nc2ccccc21	5.33% (inactive)
CCN1CC=C2C(C#N)=C(N)C(C#N)(C#N)[C@H](c3ccoc3)[C@H]2C1	47.8% (active)
CC(=O)N1CCc2cc(S(=O)(=O)NC3CCCCC3)ccc21	2.08% (inactive)
Cc1cc(O)ccc1NC1=CC(=O)CC(C)(C)C1	18.8% (active)
Cc1ccc(-n2c(=O)c(C#N)cc3c(=O)n4ccccc4nc32)cc1C	28% (active)
COc1ccc(N=C(C)c2sc3ccccc3c2O)cc1	39.4% (active)
COc1ccc(-n2cnc3cc(NCc4ccco4)ccc32)cc1	23% (active)
OCc1ccc(-c2ccccc2)c(-c2ccccc2)c1	3.41% (inactive)
Cn1c2ccccc2n2c(=O)c(=O)n(CC(=O)c3ccc(F)cc3)nc12	23.2% (active)
CCN1N=C(c2ccccc2)CCC1=O	2.2% (inactive)
COc1cccc(/C=C2\C=C(c3ccc(C)cc3)OC2=O)c1OC(C)=O	20.6% (active)
O=C(NCc1cccnc1)c1cc(S(=O)(=O)N2CCOCC2)c(Cl)cc1Cl	-0.678% (inactive)
CCCCc1ccc(NC(=S)NCCCN2CCOCC2)cc1	1.19% (inactive)
COc1cccc(COC(=O)C2CCN(S(=O)(=O)c3cccs3)CC2)c1OC	8.84% (inactive)
CCOc1cc(C(=O)Nc2ccc(S(=O)(=O)Nc3cnc4ccccc4n3)cc2)cc(OCC)c1OCC	7.91% (inactive)
COc1ccc(CCNC(=O)Cn2c(=O)n(CC3CCCO3)c(=O)c3ccccc32)cc1OC (centres undefined)	-2.65% (inactive)
CCOC(=O)NC(=O)/C(C#N)=C\c1ccccc1	5.82% (inactive)
CCOC(=O)C1(Cc2ccccc2C)CCCN(C(=O)c2ccc(COC)o2)C1 (centres undefined)	-3.09% (inactive)
COc1ccc(CNC(=O)C2CCCC2)cc1	-1.07% (inactive)
CCC(=O)OCCNc1nc(-c2ccccc2)nc2ccccc12	-0.305% (inactive)
Nc1ccccc1/C=N\N=C/c1ccccc1N	1.49% (inactive)
CCC1CCC/C1=N\NC(=O)c1ccc(Cl)cc1 (centres undefined)	-0.716% (inactive)
O=S(=O)(NC1CCCCC1N1CCC(O)CC1)c1ccc(Cl)cc1 (centres undefined)	74.6% (active)
COc1ccc(-c2cc3ccc(OCc4nn[nH]n4)cc3oc2=O)cc1	-0.255% (inactive)

Structure (SMILES)	inhibition
COc1ccc(CCn2c(=N)c(C(=O)NCC3CCCO3)cc3c(=O)n4cccc(C)c4nc32)cc1OC (centres undefined)	0.0539% (inactive)
O=C(NCCCN1CCCC1=O)c1ccc(S(=O)(=O)Nc2ccccc2)cc1	-2.45% (inactive)
CC(=O)Oc1ccc2c(C)c(CC(C)O)c(=O)oc2c1 (centres undefined)	10% (inactive)
Cc1cc(C)c2nc(SCCC#N)nc(C)c2c1	4.53% (inactive)
O=C1OC(/C=C/c2ccccc2)=NC/1=C/c1ccco1	0.891% (inactive)
Cc1cccn2c(=O)c3cc(C#N)c(=O)n(CCCN4CCOCC4)c3nc12	117% (active)
CSc1nsc(NC(=O)Nc2ccccc2)n1	1.6% (inactive)
Cc1ccc2nc(NC(=O)CSc3nc(=O)n(CCCN(C)C)c4c3CCC4)sc2c1	1.53% (inactive)
CCOC(=O)c1ccc2c(c1)nc(C)n2CC	-1.9% (inactive)
O=C(Nc1ccccc1)c1ccc(NC(=O)c2cccs2)cc1	-0.113% (inactive)
Cc1ccc(N2CCN(c3ccc(C)cc3)C2c2ccccn2)cc1	20.1% (active)
CCCCCN(C(=O)CCC(=O)OCC(=O)NC1CCC(C)CC1)c1c(N)n(CCCC)c(=O)[nH]c1=O (centres undefined)	10.6% (inactive)
O=C(COC(=O)c1ncc(Cl)c(Cl)c1Cl)NNC(=O)c1ccccc1	7.08% (inactive)
COc1cccc(C(=O)NNC(=O)c2cccc(F)c2)c1	-3.67% (inactive)
Cc1sc2ncnc(N3CCC(C(=O)NNC(=O)c4ccc(F)cc4)CC3)c2c1C	0.666% (inactive)
O=C(CNC(=O)C12CC3CC(CC(C3)C1)C2)OCC(=O)N1CCCCC1	9.25% (inactive)
CC(=O)c1cc(C#N)c(N2CC(C)OC(C)C2)nc1C (centres undefined)	25.3% (active)
Cc1nc(-c2ccccc2)sc1C1(C)CC(c2cccnc2)=NO1 (centres undefined)	4.13% (inactive)
O=C(Nc1cc2ccccc2oc1=O)C1CCCCC1	4.19% (inactive)
CC(C)(C)OC(=O)NNc1c2ccccc2nc2ccccc12	45.2% (active)
Cc1ccccc1-c1nc(C#N)c(NCc2ccco2)o1	-0.838% (inactive)
CCN(CC)c1ccc2cc(C(N)=O)/c(=N\NC(=O)c3ccncc3)oc2c1	135% (active)
CCOc1ccc(S(=O)(=O)NCCC(=O)N2CCCCCCC2)cc1	0.262% (inactive)
N#C/C(=C/c1ccc(N2CCOCC2)o1)C(=O)N1CCOCC1	39.5% (active)

Structure (SMILES)	inhibition
C=C(C)CNC(=O)c1ccc(OC2CCN(C(=O)COC)CC2)cc1	-0.667% (inactive)
COC(=O)c1ccc(NCC(=O)c2ccccc2)cc1	1.3% (inactive)
CC(Oc1ccc(F)cc1)C(=O)Nc1ccccc1C(=O)NC1CC1 (centres undefined)	-6.02% (inactive)
CCCCCOc1ccc(CSC2=NCCN2)cc1[N+](=O)[O-]	-3.18% (inactive)
COc1cc(OC)c(OC)cc1CN1CCN(C(=O)c2cccc3ccccc23)CC1	2.06% (inactive)
OCCNCc1cccc(OCc2ccccc2Cl)c1	17.6% (active)
N=c1oc2ccccc2cc1C(=O)N/N=C/c1ccccc1	3.47% (inactive)
COc1cccc(/C=C/C(=O)OCC(=O)N2CCCc3ccccc32)c1	3.35% (inactive)
Cc1ccc(S(=O)(=O)CCC(=O)OCC(=O)N(C)C2CCS(=O)(=O)C2)cc1 (centres undefined)	-1.57% (inactive)
COC(C/C=C/C(=O)[C@@H](C)OCc1ccccc1)OC	-3.23% (inactive)
Nc1c(C(=O)Nc2ccc3c(c2)OCCO3)nnn1Cc1ccccc1	-8.94% (inactive)
COc1ccc(CNc2nnnn2C)cc1	0.267% (inactive)
CC1CC(C)(C)CC2(C1)NC(=O)N(CC(=O)Nc1nccs1)C2=O (centres undefined)	-1.02% (inactive)
CC(=O)c1c(-c2ccccc2)c2ccccc2[nH]c1=O	-2.98% (inactive)
Cc1cccn2c(=O)c(/C=C(\C#N)C(N)=O)c(N3CCCCCC3)nc12	-1.31% (inactive)
COc1cc(/C=N/O)ccc1OCc1ccc([N+](=O)[O-])cc1	-0.23% (inactive)
Nc1cccc2c1C(=O)N(Cc1nnc(-c3ccccc3Br)o1)C2=O	35.1% (active)
COc1ccc(C)cc1NC(=O)CSc1nc(SC)ns1	2.19% (inactive)
Cn1nccc1CNC(=O)c1ccnn1C	-4.46% (inactive)
CC1(C)CC(=O)NC=C(c2ccccc2)C1	25.4% (active)
Cc1ccc2c(C)c(C(=O)N3CCN(c4ccncc4)CC3)oc2c1C	1.96% (inactive)
COC(=O)NNC1=CC(=O)CC(C)(C)C1	2.34% (inactive)

— PubChem BioAssay AID2216 (Broad Institute, 2009)
